The sample as a whole holds a higher share of hits than the screen did.
TDP1 cell CPT: DT40-hTDP1 cell growth loss with CPT; chicken DT40 Tdp1-/-;hTDP1 cells + 20 nM CPT, ATP luminescence, 48 h; Potency, µM (highest dose often 46.2 µM), actives largely listed as inhibitors; actives 12% (n = 420,000); AID 686979; note: nearly all actives have a fitted effect of over 55% in size
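Chicken DT40 Tdp1-/- cells stably complemented with human TDP1 were seeded at 400 cells/well in medium containing 20 nM camptothecin, exposed to pin-transferred compounds, and grown at 37 °C for at least 48 hr. Viability was read as ATP luminescence.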
IL-1B inflam inh: blocks inflammasome-driven IL-1 beta release; THP-1 LPS/ATP IL-1B secretion, AlphaLISA, 16 h; stronger effect = lower value; activity change, % at 57.5 µM; actives 4.7% (n = 360,000); in the data active = activity change below about -50%; inconclusive = mostly about -30% to -49%
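THP-1 cells pretreated 1 hr with compounds (up to 57.5 uM final), then stimulated with LPS (250 ng/mL final) plus ATP (1.25 mM final); secreted IL-1B measured by AlphaLISA after 16 hr, decreased signal indicating inhibition.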
HT1080NT lethal: kills 2HG-producing HT-1080-NT fibrosarcoma cells; actives 1.6% (n = 360,000); Potency, µM (top dose mostly 46.1 µM), actives largely listed as cytotoxic; HT-1080-NT fibrosarcoma viability, CellTiter-Glo ATP luminescence, 48 h; AID 686970;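 note: NT is the 2HG producing partner of a matched IDH1 knockdown line; nearly all actives have a fitted effect of over 55% in size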
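A 48-hour cytotoxicity screen used HT-1080-NT cells plated 2 hours before compound delivery. ATP-based CellTiter-Glo luminescence measured viability, normalized to DMSO and no-cell controls.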
ALOX12 inh: ALOX12 (human) lipoxygenase inhibition; P18054; purified 12hLO, xylenol orange hydroperoxide absorbance; Potency, µM (series often up to 108 µM), most hits filed as inhibitors; actives 1.1% (n = 580,000); AID 1671190
Target sequence (P18054 whole entry, looked up): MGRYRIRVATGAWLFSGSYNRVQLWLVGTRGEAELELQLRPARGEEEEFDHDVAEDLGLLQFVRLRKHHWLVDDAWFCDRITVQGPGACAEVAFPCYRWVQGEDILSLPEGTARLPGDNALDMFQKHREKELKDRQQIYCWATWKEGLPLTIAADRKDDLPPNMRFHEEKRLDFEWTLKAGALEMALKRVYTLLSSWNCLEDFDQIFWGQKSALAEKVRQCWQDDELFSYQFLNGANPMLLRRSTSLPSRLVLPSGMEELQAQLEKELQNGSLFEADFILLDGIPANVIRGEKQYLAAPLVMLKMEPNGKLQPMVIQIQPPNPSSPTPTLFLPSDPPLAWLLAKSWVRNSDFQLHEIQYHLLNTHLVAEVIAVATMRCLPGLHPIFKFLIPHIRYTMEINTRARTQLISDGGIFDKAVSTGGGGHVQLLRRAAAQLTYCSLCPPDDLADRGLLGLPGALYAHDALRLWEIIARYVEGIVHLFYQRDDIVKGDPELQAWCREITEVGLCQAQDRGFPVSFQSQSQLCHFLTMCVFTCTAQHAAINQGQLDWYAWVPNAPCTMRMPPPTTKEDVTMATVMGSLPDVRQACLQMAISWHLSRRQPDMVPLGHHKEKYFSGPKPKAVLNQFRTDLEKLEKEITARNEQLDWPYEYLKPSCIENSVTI
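Hydroperoxide product was detected by ferrous iron/xylenol orange as the 573 to 405 nm absorbance ratio. Arachidonic acid at 40 uM (final) was turned over for 30 min at room temperature by 150 nM human 12hLO, pH 7.0 Hepes buffer, after 15 min compound preincubation.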
HT1080 IDH1KD tx: toxicity to HT-1080 IDH1 knockdown cells (counter line); HT-1080 IDH1 knockdown viability, ATP luminescence, 48 h; Potency, µM (highest dose often 46.1 µM), actives largely listed as cytotoxic; actives 2% (n = 360,000); AID 686971
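Viability of IDH1-knockdown HT-1080 fibrosarcoma cells was assessed by CellTiter-Glo after 48 h at 37 °C with titrated compound; concentration-effect curves were classified by fit quality and response size.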
DT40 TDP1 no CPT: qHTS for Inhibitors of human tyrosyl-DNA phosphodiesterase 1 (TDP1): qHTS in cells in absence of CPT; DT40 Tdp1-/- hTDP1 cells, no CPT, ATP luminescence, 48 h; actives 15% (n = 420,000); Potency, µM (doses to about 46.2 µM), actives largely listed as inhibitors; note: nearly all actives have a fitted effect of over 55% in size
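DT40 Tdp1-/-;hTDP1 cells, no CPT (DMSO vehicle only), 400 cells/well; compounds pin-transferred; ≥48 hr, 37 °C; CellTiter-Glo 30 min RT dark, luminescence read.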
Numbers stand for hits; n = inactive; u = inconclusive; x = not tested or not shown; ! = not confirmed by another sample; [ ] = another dose, or the depositor's remark. Unless noted, calls come from the whole dose curve; as a rule, active = well fitted curve in the direction sought with a large enough effect; inconclusive = small, poorly fitted or top-dose-only effect, or another doubt; inactive = no such curve, though single readings can be large; an effect the other way counts as inactive or inconclusive.

SMILES	TDP1 cell CPT	IL-1B inflam inh	HT1080NT lethal	ALOX12 inh	HT1080 IDH1KD tx	DT40 TDP1 no CPT
Oc1ccc(Nc2nc(-c3ccccc3)nc3ccccc23)cc1	u	-93.7	u	x	u	u
CCCCN(C)CCNC(=O)c1c[nH]c2ccc(S(=O)(=O)N(CC)CC)cc2c1=O	n	n	n	n	n	n
O=C(NCC1COc2ccccc2O1)C1CCCN(S(=O)(=O)c2cccc3nsnc23)C1 (configuration not stated)	u	n	n	n	n	u
CN(C)CCCN(C(=O)c1ccc(C(=O)c2ccccc2)cc1)c1nc2ccc(F)cc2s1	u	n	n	u	n	u
Cc1ccc(NC(=O)c2cc(S(=O)(=O)NCC3CCCO3)ccc2F)cc1 (configuration not stated)	u	n	n	n	n	u
O=C(NC1=C(Nc2ccc(Cl)cc2)C(=O)c2ccccc2C1=O)c1ccccc1	23µM	u	u	n	n	16µM
CCCOc1ccc(C2NC(=S)NC(c3ccccc3)=C2C(=O)Nc2ccc(C)cc2)cc1OC (configuration not stated)	u	n	n	32µM	n	u
CCC(CO)Oc1cc(NCc2ccccn2)c2ncn(C(C)C)c2c1 (configuration not stated)	n	n	n	n	n	n
COc1ccc(CN(C)C(=O)C2CSC3(C)CCC(=O)N23)c(OC)c1 (configuration not stated)	11.6µM	n	n	n	n	14.6µM
O=C(CC1=C2CCCCC2N(Cc2ccc(F)cc2)C1=O)Nc1ccc(F)cc1 (configuration not stated)	x	x	x	n	x	x
Cc1cccc(NC(=S)NC(C)(C)CC(C)(C)C)c1	n	n	n	u	n	18µM
CC1(c2ccccc2)O[C@@H]2C[C@H]3[C@@H]4CCC5=CC(=O)C=C[C@]5(C)[C@@]4(F)[C@@H](O)C[C@]3(C)[C@]2(C(=O)CO)O1 (some centres not stated)	u	-67	u	n	n	u
COc1ccc(-c2nc(C#N)c(N3CCN(C(=O)c4ccccc4OC)CC3)o2)cc1	x	x	x	n	x	x
CCCNC(=S)NCCN1CCCCC1	n	n	n	0.63µM	n	n
COc1ccc2c(c1)CN(C(C)=O)CC[C@H]1COC(=O)N21	x	x	x	n	x	x
CN(C)S(=O)(=O)NCC(=O)N1CCCCCNC(=O)CC1c1ccccc1 (configuration not stated)	x	x	x	n	x	x
CCN(CC)c1ccc(NC(=O)CCNS(=O)(=O)c2ccc3c(c2)CCC(=O)N3)c(C)c1	u	n	n	n	n	16µM
C(=C\c1ccccc1)/CN1CCN(C(c2ccnc3ccccc23)c2nnnn2-c2ccc3c(c2)OCCO3)CC1 (configuration not stated)	16µM	n	u	u	u	21µM
CN=C1S/C(=C\c2cc(C)n(-c3ccccc3F)c2C)C(=O)N1C	14.6µM	n	n	u	n	23.1µM
CCCc1[nH]n(-c2nc3ccccc3s2)c(=O)c1C=NCCCOC	n	u	n	n	n	n
Cc1ccc(NC(=O)Cn2c(-c3ccc4c(c3)OCO4)cn(-c3ccccc3)c2=O)cc1C	n	x	x	n	x	n
COc1cc(NC(=O)COc2cccc3c2OC(C)(C)C3)cc(OC)c1OC	13µM	n	n	n	n	8.2µM
Cc1cc(Cl)ccc1NC(=O)CN(c1ccccc1Br)S(C)(=O)=O	u	x	x	n	x	n
CC(C)c1nc(CN(C)C(=O)N[C@H](C(=O)N[C@@H](Cc2ccccc2)C[C@H](O)[C@H](Cc2ccccc2)NC(=O)OCc2cncs2)C(C)C)cs1	17µM!	x	x	n	x	21µM!
Cc1ccc(NC(=O)Cn2nc(C(F)(F)F)c3c2CCCC3)cc1C	u	x	x	n	x	n
SMILES	TDP1 cell CPT	IL-1B inflam inh	HT1080NT lethal	ALOX12 inh	HT1080 IDH1KD tx	DT40 TDP1 no CPT
O=C(O)C(c1c[nH]c2cc(Br)ccc12)N1CCN(Cc2ccc(Cl)cc2Cl)CC1 (configuration not stated)	x	x	x	40µM	x	x
CCOC(=O)C1=C(CSc2nc3ccccc3s2)NC(=O)NC1c1ccc(OC)cc1 (configuration not stated)	20.6µM	-86.0	u	n	u	18.4µM
CCOc1ccc2nc(NC(=O)C3CCN(C(=O)c4ccco4)CC3)sc2c1	u	u	n	u	n	u
Cc1ccc(NC(=O)c2cnn(-c3ccccc3)c2NC(=O)c2ccco2)cc1	13µM	n	n	n	n	u
COc1cc(-c2c(NC(=O)c3ccco3)oc3c(C)cccc3c2=O)cc(OC)c1OC	n	n	n	n	n	18µM
Cc1cccc(NC(=S)N/N=C/c2ccc3c(c2)OCO3)c1	u	n	n	u	n	u
CC(C)(C)n1nnnc1C(c1ccc(F)cc1)N(Cc1ccc(F)cc1)Cc1ccco1 (configuration not stated)	u	n	n	n	n	u
C=CCC[C@H](CCCCC)OC(=O)/C=C/[C@H](O)[C@@H](O)C[C@H](O)CC=C	u	n	n	n	n	25.9µM
Cc1cc(C(=O)CCl)c(C)n1CCc1ccccc1	3.3µM	-100	13µM	n	u	4.6µM
CN(C)c1ccc(CN2CCC(N3CCOCC3=O)CC2)cc1	x	x	x	n[6.33 µM]	x	x
O=C(/C=C/c1cccc(Cl)c1Cl)NC(C1CC1)C1CC1	x	x	x	n	x	x
Cc1cc(NS(=O)(=O)c2ccc(NC(=O)COc3ccccc3Br)cc2)no1	n	x	x	n	x	n
COc1cc(/C=N/NC(=S)Nc2cccc(S(=O)(=O)N(C)C)c2)cc(OC)c1O	n	n	n	n	n	u
CCOC(=O)C1=C[C@@H](C(C)(C)C)N(S(=O)(=O)c2ccc(C)cc2)[C@H]1c1ccccc1	u	n	u	u	u	u
CCOC(=O)C1=C(C)N=C2SC=C(CC(=O)N3CCCC3)N2C1c1cccc(Cl)c1 (configuration not stated)	x	x	x	n	x	x
COc1cccc(NC(=O)CN(C)C(=O)c2ccccn2)c1	n	n	n	n	n	n
CCOc1ccc(N(C)C(=O)C2CCN(S(=O)(=O)c3c(C)noc3/C=C/c3ccc(C)cc3)CC2)cc1	4.11µM	x	x	n	x	5.8µM
Cc1cc([N+](=O)[O-])ccc1NC(=O)COC(=O)C12CC3CC(CC(Cl)(C3)C1)C2	x	x	x	n	x	x
O=C1CSC2(C(=O)N(Cc3ccccc3F)c3ccccc32)N1c1ccc(F)cc1 (configuration not stated)	x	x	x	n	x	x
CNc1nc2cc([N+](=O)[O-])c([N+](=O)[O-])cc2nc1NC	2.3µM	n	3.3µM	n	3.3µM	3.3µM
CC(C)(C)NC(=O)C1CCCN(S(=O)(=O)c2cccc3cccnc23)C1 (configuration not stated)	u	n	n	n	n	n
COC(=O)CCCCC1SCC2NC(=O)NC21O (configuration not stated)	n	-113	n	n	n	n
CC(C)(C)OC(=O)C[C@@H]1C/C=C\C[C@H](CC(=O)N[C@H](CO)Cc2ccccc2)C(=O)N[C@@H](Cc2ccccc2)COC1=O	u	n	n	n	n	u
COc1cccc(-n2cc(CNCc3cn(C)nc3-c3ccccc3F)cn2)c1	u	n	n	n	u	25.9µM
C=CCNC(=O)C1CC(c2cccc(OC)c2)=NO1 (configuration not stated)	n	n	n	n	n	n
Cc1ccc(NC(=O)C2CCN(c3nc4ccccc4nc3C(F)(F)F)CC2)cc1C	u	x	x	n	x	u
O=C(O)c1nn(Cc2csc(-c3ccccc3)n2)c(=O)c2ccccc12	u	n	n	n	n	12µM
CCN(C(=O)Nc1cn(CC(C)C)c(=O)c2ccccc12)c1cc(C)ccc1C	9.2µM	x	x	n	x	9.2µM

Bioassay records: PubChem BioAssay, National Center for Advancing Translational Sciences (NCATS)
